The list is not random: actives were taken first. Their share in the collection is about 3.2%.
IL-2 act: IL-2 activation; IL-2 activation reporter assay, cell-based qHTS; stimulated with anti-CD3/CD4/CD28 beads; in transgenic mouse T cells; 0.065% of 360,000 active; activation, % (series mostly up to about 46 µM); in the data active = activation above about 50%; inconclusive = mostly about 30% to 49%; also: 0% is about no effect
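First, unstimulated transgenic mouse T cells were exposed to compound for 60 min. Next, anti-CD3/anti-CD4-coated beads with anti-CD28 were added. Finally, after 18 h at 37 degrees C, EGFP and DsRed were imaged.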
A549 tox: kills or reduces viability of A549 cells in Nrf2 counter-screen; AID 504648; 0.16% of 390,000 active; Potency, µM (top dose mostly 46 µM), for inactives: at the top dose activity change, negative = cytotoxicity, actives largely listed as inhibitors; A549 ARE-Fluc cells, CellTiter-Fluor viability, 18-24 h; also: potency is read from the fitted curve at half-maximal effect; % is scaled to controls: 0 for no effect and ±100 for the full control effect
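A549 ARE-Fluc cells in 5% FBS OPTI-MEM, 5000 cells/well, rested 2 h then exposed to compounds in concentration-response for 18-24 h at 37 °C. Viability by CellTiter-Fluor fluorescence (Ex 405/Em 525) after 30 min; luciferase luminescence (BugLite, 15 min, RT) read afterwards.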
Nrf2 activator: activates Nrf2 signaling; AREc32 ARE-luciferase reporter (MCF7-derived line), luminescence, 24 h; Potency, µM (doses to about 46.1 µM), inactives show at the top dose activation, most hits filed as activators; 0.31% of 410,000 active; AID 624171; also: potency is read from the fitted curve at half-maximal effect; % of control where 0% means no effect; nearly all actives have a fitted effect of over 65% in size
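Steps: seed AREc32_Fluc cells (1000/well, 5% FBS OPTI-MEM); incubate overnight at 37 deg C; add 23 nL compound; incubate 24 hr; add Steady-Glo; hold 30 min RT; read luminescence.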
Nrf2 block: inhibitors of Nrf2 signaling | 2.1% of 360,000 active | Potency, µM (highest dose often 46 µM), for inactives: top-dose activity change, negative = inhibition, hits mostly inhibitors | A549 ARE-Fluc reporter, luciferase luminescence, 18-24 h; also: potency is read from the fitted curve at half-maximal effect; % is scaled to controls: 0 for no effect and ±100 for the full control effect; nearly all actives have a fitted effect of over 60% in size
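Nrf2 activity is the BugLite luminescence, read 15 min after reagent at room temperature, following CellTiter-Fluor cytotoxicity readout (30 min, 37C). Compound titrations were applied for 18-24 h to 5000 A549 ARE_Fluc cells/well in 5% FBS OPTI-MEM.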
BRCA1 expr up: increases BRCA1 expression | MCF7-BRCA1-FFLuc reporter, luminescence, 48 h; response scale: scaled: vehicle 0%, 10 µM genistein 100% | 1.1% of 380,000 active | Potency, µM (doses to about 46.1 µM), for inactives: at the top dose activation, usual class: activators | AID 624202; also: potency is read from the fitted curve at half-maximal effect; nearly all actives have a fitted effect of over 80% in size
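48 h compound treatment of MCF7-BRCA1-FFLuc cells (phenol-red free MEM, 37 °C), then 15 min with luciferase substrate and luminescence imaging.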
p53 reactivator: mutant p53 re-activation in reporter cells. Potency, µM (doses to about 92.2 µM), inactives show top-dose activity change, positive = activation, usual class: activators. H1299 p53-A138V BP100-luciferase reporter, luminescence, 24 h. 0.063% of 320,000 active. AID 504706; also: potency is read from the fitted curve at half-maximal effect; % of control where 0% means no effect; nearly all actives have a fitted effect of over 45% in size
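H1299 (p53-null), stable ts p53-A138V + BP100-Luc; 1000 cells/well, Opti-MEM/10% FBS; cpd 4 pt, 1:5; 24 h, 37 deg C, 5% CO2; detection reagent 10 min RT; luminescence.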
An asterisk follows results filed as active; ? = inconclusive; nt = not tested or not shown; [ ] = dose if it differs, or a comment. Unless noted, calls follow the shape of the dose curve; as a rule, active = well fitted curve in the direction sought with a large enough effect; inconclusive = small, poorly fitted or top-dose-only effect, or another doubt; inactive = no such curve, though single readings can be large; an effect the other way counts as inactive or inconclusive.

SMILES	IL-2 act	A549 tox	Nrf2 activator	Nrf2 block	BRCA1 expr up	p53 reactivator
Cc1ccc(-c2onc(C)c2C)cc1S(=O)(=O)NC1CCC(C)CC1 (configuration not stated)	nt	-20%	3%	?	nt	nt
N#Cc1nc(Nc2ccc(Br)cc2)nc(NC2CCCC2)n1	nt	-18%	nt	?	nt	nt
Cc1cc(C)n(C(C)CC(=O)Nc2ccc(C)c(F)c2)n1 (configuration not stated)	nt	7%	-1%	-16%	nt	nt
O=C1NC[C@@H](Cc2cccc3ccccc23)N(CC2(c3ccccc3)CC2)C1=O	0	?	4%	21µM*	-29%	-4%
Cc1ccc(N(CC(=O)N2CCN(c3cc(C)ccc3C)CC2)S(=O)(=O)c2c(C)nn(C)c2C)cc1	nt	-4%	-2%	?	-75%	nt
COc1ccc(C#CC2=CC(=O)CC(C)(C)C2)cc1	-1	nt	13µM*	nt	59%	nt
COCCn1c(-c2cccs2)nc2nc3ccccc3nc21	-1	1%	12%	19%	-18%	4%
O=C(Nc1ccc2c(c1)OCO2)c1ccc(=O)[nH]n1	-1	0%	0%	?	11µM*	11%
COC(=O)c1ccc2c(c1)C(C)(C)C(/C=C/c1ccc(OC)c(OC)c1OC)=[N+]2C	0	?	-3%	16µM*	-89%	-12%
O=C(CSc1ncccn1)NCc1cccc(Cl)c1	-1	10%	5%	?	11µM*	6%
Cc1cc(C)n(CCN(C)C(=O)CCc2nnc(CCC3CCCCC3)o2)n1	1	-2%	8%	?	11µM*	14%
COc1cccc(NC(=O)Nc2ccc3c(c2)CCC3)c1	2	0%	0%	?	?	23%
COc1ccc(NC(=O)c2cccc(N3C(=O)C4C5C=CC(C6CC56)C4C3=O)c2)cc1 (configuration not stated)	-2	-12%	0%	21µM*	-17%	-15%
CC(NC(=O)Cn1ccc2cc(S(=O)(=O)N3CCCCCC3)ccc21)c1ccccc1 (configuration not stated)	nt	?	11%	?	nt	nt
Cc1ccc(NC(=O)Nc2ccc(F)cc2)cc1Cl	-1	-1%	2%	?	2.8µM*	13%
O=C(/C=C/c1ccc(Br)o1)Nc1nccs1	0	1%	6.3µM*	?	30%	6%
CCC(Sc1nc2ccccc2c2nc(-c3ccccc3)nn12)C(=O)Nc1cccc(OC)c1 (configuration not stated)	nt	2%	0%	nt	nt	nt
COc1cccc(/C=C/C(=O)OCC(=O)c2ccc(C)c(C)c2)c1OC	1	4%	0%	-14%	35%	12%
Cc1cccc(NC(=O)C2CCN(S(=O)(=O)c3ccc4c(c3)OCCCO4)CC2)n1	0	-14%	2%	15µM*	-21%	12%
Cc1ccc(N(C(=O)CCl)C(C(=O)NC2CCCCC2)c2cccnc2)cc1C (configuration not stated)	-7	-7%	14µM*	-10%	-82%	-23%
COc1ccc(C2C(C(=O)Nc3ccccc3)=C(C)Nc3nc(-c4ccccc4)nn32)c(OC)c1 (configuration not stated)	nt	-7%	6%	?	-3%	nt
COc1cc(OC)c(OC)cc1CNC(=O)c1ccc(COc2ccccc2)cc1	-1	-12%	1%	16µM*	-15%	15%
O=c1c2ccccc2nc(/C=C/c2ccc([N+](=O)[O-])cc2)n1CCCO	0	-9%	13%	14%	-38%	-1%
O=C(CSc1ccc(F)cc1)NC1CCCCC1	0	0%	-1%	9%	11µM*	18%
Fc1ccc(Nc2nc(NCc3ccco3)nc3nccnc23)cc1	nt	-3%	nt	?	-31%	nt
SMILES	IL-2 act	A549 tox	Nrf2 activator	Nrf2 block	BRCA1 expr up	p53 reactivator
CC(=O)Nc1ccc(S(=O)(=O)NCCSCc2c(Cl)cccc2Cl)cc1	1	-21%	0%	15µM*	-52%	-4%
CCN(C(=O)CN1C(=O)c2ccccc2Sc2ccc(C(=O)OC)cc21)c1cccc(C)c1	nt	0%	3%	nt	nt	nt
CN(C)CC1CCC/C(=C/c2ccc(Cl)cc2)C1=O (configuration not stated)	-5	-6%	15%	14%	-82%	nt
O=[N+]([O-])c1nc2ccccc2[nH]1	0	-11%	0%	-11%	29%	nt
CC(C)OCCOc1ccc2oc(-c3ccco3)cc(=O)c2c1	-1	2%	0%	-3%	8.9µM*	nt
CCC(=O)Oc1ccc2c(c1)O/C(=C\c1ccco1)C2=O	9	-17%	7.9µM*	-1%	47%	8%
Cc1ccc(NC(=O)CCc2nc3cccnc3n2-c2ccccc2)cc1Cl	nt	-2%	0%	?	nt	nt
Cc1cc(NC(=O)Nc2ccc(C)c(C)c2)no1	6	1%	3%	17%	7.9µM*	5%
COc1ccc(NC(=O)CC2C(=O)N(c3ccccc3)C(=O)N2CCc2sccc2C)cc1 (configuration not stated)	nt	-8%	9%	?	nt	nt
O=C(Nc1ccc(F)c(Cl)c1)N1CCN(C(=O)c2nsc3ccccc23)CC1	nt	1%	1%	?	nt	nt
COc1cccc(NC(=O)c2ccc(NC(=O)C(C)(C)C)cc2)c1	0	-2%	3%[9.22 µM]	-16%	4µM*	?
CC(C)(C)C(=O)NC(=S)NNC(=O)c1ccncc1	-1	2%	0%	?	37%	-12%
COc1ccccc1C1=Nn2c(nnc2-c2ccccc2C)SC1	nt	-15%	nt	-41%	nt	nt
O=C(OCc1c(-c2ccccc2)ncc2ccccc12)c1ccc(Br)cc1	-2	-6%	0%	15µM*	13%	5%
Oc1cccc2ccc(Nc3ccccn3)nc12	-4	4.1µM*	-2%	?	-97%	-45%
COc1ccc(CC(=O)Nc2ccccc2NC(=O)Cc2ccc(OC)cc2)cc1	2	1%	0%	14%	-2%	1%
Cc1cccc(NCc2nc3ccccc3n2CCOc2ccccc2C)c1	nt	1%	0%	0%[9.27 µM]	nt	nt
NS(=O)(=O)c1cc(C(=O)O)cc(N2CCCC2)c1Oc1ccccc1	1	-4%	0%	2%	-1%	1%

Screening data: PubChem BioAssay, National Center for Advancing Translational Sciences (NCATS)
